Measurements as given in PubChem BioAssay AID602381 (National Center for Advancing Translational Sciences (NCATS), 2012).
Calls of active or inactive are those of the source. Calls follow the shape of the dose curve; as a rule, active = well fitted curve in the direction sought with a large enough effect; inactive = no such curve, though single readings can be large or run the other way.

Biological target: Pyruvate kinase PKLR (Homo sapiens) (UniProt P30613)
Test: qHTS for Activators of Human Muscle Isoform 2 Pyruvate Kinase (PK): Extended Characterization using Reticulocyte PK
Conditions: purified hPK-R, Kinase-Glo ATP luminescence, 1 h; series mostly up to 57.5 µM; activity change, positive = activation: at the top concentration
Description: Human pyruvate kinase reticulocyte (hPK-R) enzyme was supplied as a highly purified (>95% pure) preparation from Structural Genomics Consortium in Toronto (Ontario, Canada) and assayed for its ability to generate ATP from ADP using phosphoenolpyruvate (PEP) as a substrate. ATP generation was detected in a coupled reaction by luciferase-mediated luminescence, an ATP-dependent process. Pyruvate kinase substrates, PEP and ADP, were present in the assay at Km and approximately 10-fold below Km respectively. The enzyme was assayed at an intermediate level of activity to screen for both inhibitors and activators. NIH Chemical Genomics Center [NCGC] NIH Molecular Libraries Probe Centers Network [MLPCN] MLPCN Grant: MH085679 Assay Submitter (PI): Matthew G. Vander Heiden, Harvard Medical School
Three uL of substrate mix (at r.t.) in assay buffer (50 mM Imidazole pH7.2, 50 mM KCl, 7 mM MgCl2, 0.01% Tween 20, 0.05% BSA) was dispensed into white solid bottom 1,536 well microtiter plates so that the final concentrations of substrates in the assay were 0.1 mM ADP and 0.5 mM PEP. 23 nL of compound were delivered by a pin tool and 1 uL of enzyme mix (final concentration of 0.1 nM) in assay buffer (4 degree Celsius) was added. Plates were incubated at room temperature for 1 hour. Two uL of detection mix (Kinase-Glo, Promega; at 4 degree Celsius protected from light) was added and luminescence read by a ViewLux (Perkin Elmer) at 1 second exposure/plate. Data were normalized to the uninhibited (row 31). Additionally, a no enzyme and 5-fold enzyme control was dispensed in row 32, split equally between the two conditions.

Pyruvate kinase PKLR (Homo sapiens), sequence (P30613 whole entry, looked up, canonical isoform): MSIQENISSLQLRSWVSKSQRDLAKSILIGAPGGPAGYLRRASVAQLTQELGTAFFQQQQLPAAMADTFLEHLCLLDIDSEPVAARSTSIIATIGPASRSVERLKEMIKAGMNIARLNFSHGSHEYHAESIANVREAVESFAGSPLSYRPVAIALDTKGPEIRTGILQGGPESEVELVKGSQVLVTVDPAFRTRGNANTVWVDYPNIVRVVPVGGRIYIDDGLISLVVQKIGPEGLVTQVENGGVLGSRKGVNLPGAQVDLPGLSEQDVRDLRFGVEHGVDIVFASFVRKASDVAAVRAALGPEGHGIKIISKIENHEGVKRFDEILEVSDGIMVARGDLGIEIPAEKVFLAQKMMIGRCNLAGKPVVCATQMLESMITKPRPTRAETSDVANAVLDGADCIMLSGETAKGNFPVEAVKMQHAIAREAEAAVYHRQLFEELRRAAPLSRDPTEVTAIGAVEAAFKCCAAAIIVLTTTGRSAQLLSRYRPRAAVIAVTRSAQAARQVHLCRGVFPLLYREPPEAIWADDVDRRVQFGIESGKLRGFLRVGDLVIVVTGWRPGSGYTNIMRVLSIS

SMILES | activity change, positive = activation
Cc1cc2c(s1)c1cnn(Cc3cc(F)ccc3F)c(=O)c1n2C | -18.9% (inactive)
Cc1cc2c(s1)c1cnn(Cc3c(Cl)ccc(C)c3F)c(=O)c1n2C | -1.16% (inactive)
COc1cccc(Cn2ncc3c4sc(S(C)=O)cc4n(C)c3c2=O)c1 (stereo not given) | 11.7% (inactive)
Cc1cc2c(s1)c1cnn(Cc3ccc(F)cc3F)c(=O)c1n2C | -0.917% (inactive)
Cc1cc2c(s1)c1cnn(Cc3cc(F)c(F)cc3F)c(=O)c1n2C | 5.17% (inactive)
